Source: PubChem BioAssay (EPA / NIEHS)
Values joined by “and” are separate entries in the source; they are usually repeats but may differ in a detail not shown here. Equal entries are not always repeated. Results filed as inconclusive are left out. Where a structure was tested more than once in an assay, its records may differ in their call. Active and inactive are the calls of the source. The calls were made as follows, unless noted: active = hit-call score of the fitted dose curve at least 0.9, where 1 is the maximum; inactive = score below 0.9.

Tests used:
[1] = CCTE_Deisenroth_AIME_384WELL_CTox_Inactive: Cytotoxicity Assessment (CTOX) in CCTE's 384-well Estrogen Receptor Transactivation Assay without AIME metabolic competence (metabolism negative), Deisenroth Lab (AID 2284039; active = hit-call score of the fitted dose curve at least 0.9, where 1 is the maximum;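 also: cell viability via live-cell protease substrate cleaved to fluorescent probe; cells exposed 24 h to medium preincubated 2 h with alginate-water beads without S9; loss of fluorescence signal means loss of viability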)
Outline: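 VM7Luc4E2 cells, metabolism-negative arm: test chemicals (0.002–200 uM, 10 points) pre-incubated 2 h with alginate-water microspheres, then medium transferred to cells for 24 h. Viability read as protease-substrate cleavage to fluorescent probe; loss-of-signal, bidirectional fitting.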

[2] = CCTE_Shafer_MEA_dev_active_electrodes_number: CCTE's Neural Network Formation Assay for Number of Active Electrodes, Shafer Lab (AID 2284040; active = hit-call score of the fitted dose curve at least 0.9, where 1 is the maximum;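 as to AC50: potency for loss of active electrodes versus DMSO so lower counts are hits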)
Outline: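 Primary rat cortical neurons on 16-electrode MEA wells, exposed from day 0 through day 12 with compound renewed at DIV 5 and 9 feeds. Active electrodes (mean firing ≥5 spikes/min) counted at DIV 5, 7, 9, 12; trapezoidal AUC across days, loss-of-signal versus DMSO.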

[3] = target: Estrogen receptor (Homo sapiens) (UniProt P03372); assay: CCTE_Deisenroth_AIME_384WELL_LUC_Shift: CCTE's 384-well Estrogen Receptor Transactivation Assay with AIME metabolic competence data shift (ERTA luciferase; difference in metabolism positive and negative), Deisenroth Lab (AID 2284041);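 also: shift is response with S9 minus without S9 so positive means metabolism raised ER signal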
Outline: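 Test chemicals (0.002–200 uM, 10-point) were pre-incubated 2 h with alginate microspheres containing phenobarbital/beta-naphthoflavone-induced male Sprague Dawley rat liver S9 or water, then medium was transferred to VM7Luc4E2 cells for 24 h luciferase readout; shift = S9-positive minus S9-negative normalized response.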

[4] = CCTE_Shafer_MEA_dev_burst_rate: CCTE's Neural Network Formation Assay for Burst Rate, Shafer Lab (AID 2284042);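 as to AC50: potency for loss of burst rate below DMSO control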
Outline: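 Primary rat cortical neurons on PEI-coated 48-well MEA plates (laminin added with cells at plating) (16 electrodes/well), exposed from plating to day 12, dosing renewed at DIV 5 and 9. Burst rate averaged over active electrodes, recorded DIV 5, 7, 9, 12, summarized as AUC; loss versus DMSO.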

[5] = CCTE_Shafer_MEA_dev_bursting_electrodes_number: CCTE's Neural Network Formation Assay for Number of Bursting Electrodes, Shafer Lab (AID 2284043; active = hit-call score of the fitted dose curve at least 0.9, where 1 is the maximum;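 as to AC50: potency is for loss of bursting electrodes relative to DMSO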)
Outline: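 Read-out is the per-well number of electrodes bursting at least once every 2 minutes, recorded on days 5, 7, 9 and 12 and collapsed by trapezoidal area under the curve. Cultures were primary rat cortical neurons on MEA plates, treated continuously from plating.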

[6] = CCTE_Shafer_MEA_dev_per_burst_interspike_interval: CCTE's Neural Network Formation Assay for Burst Interspike Interval, Shafer Lab (AID 2284044);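 also: mean spike spacing inside bursts as AUC over recordings on days 5 7 9 12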;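 as to AC50: potency for a decrease of within-burst interspike interval below DMSO level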
Outline: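 Rat cortical primary cultures, 16 electrodes/well; compound from plating, renewed with full media change DIV 5 and 9. Spikes via adaptive detector; per-burst ISI well-mean over active bursting electrodes; AUC of DIV 5/7/9/12 recordings; loss-direction fit vs DMSO.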

[7] = CCTE_Shafer_MEA_dev_burst_duration_mean: CCTE's Neural Network Formation Assay for Mean Burst Duration, Shafer Lab (AID 2284045);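 as to AC50: curve fitted for loss meaning shorter burst duration than DMSO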
Outline: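 Read-out: average first-to-last-spike interval within single-electrode bursts, averaged over bursting electrodes per well, then summarised as area under the curve across days 5, 7, 9 and 12. Developing rat cortical networks were exposed from day 0.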

[8] = CCTE_Shafer_MEA_dev_inter_network_spike_interval_mean: CCTE's Neural Network Formation Assay for Mean Inter-network Spike Interval, Shafer Lab (AID 2284047);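 as to AC50: potency for a decrease in mean inter-network spike interval below DMSO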
Outline: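 Primary rat cortical neurons on 16-electrode MEA wells, exposed from plating day 0 through DIV 12, compound renewed at DIV 5 and 9 media changes. Mean interval between network-spike peaks recorded DIV 5, 7, 9, 12; collapsed as trapezoidal AUC, fitted downward versus DMSO.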

[9] = CCTE_Shafer_MEA_dev_network_spike_number: CCTE's Neural Network Formation Assay for Number of Network Spikes, Shafer Lab (AID 2284048);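 also: synchronized bursts across electrodes counted on days 5 7 9 12 and integrated as AUC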;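 as to AC50: fit as a loss of signal meaning fewer network spikes than DMSO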
Outline: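 Developing networks of primary rat cortical neurons are treated over 12 days starting at plating, with media and compound fully replaced on DIV 5 and 9. Network spike counts from four recording days are integrated as trapezoidal AUC.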

[10] = CCTE_Shafer_MEA_dev_network_spike_peak: CCTE's Neural Network Formation Assay for Mean Number of Electrodes in Network Spike, Shafer Lab (AID 2284049);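 as to AC50: fitted for loss of signal meaning fewer electrodes in network spikes than DMSO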
Outline: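 Rat cortical primary culture, 1.5 x 10^5 cells/well, 48-well MEA (16 electrodes/well). Dosing day 0 through DIV 12, full media/compound exchange DIV 5, 9. AxIS adaptive spike detection; AUC over days 5/7/9/12; loss-of-signal vs DMSO.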

DIO2 (gene 1734) = assay: CCTE_GLTED_hDIO2: CCTE's human Deiodinase 2 (DIO2) Inhibition Assay, Great Lakes Toxicology and Ecology Division (GLTED) Lab (AID 2284050; active = hit-call score of the fitted dose curve at least 0.9, where 1 is the maximum)
Outline: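 Cell-free human DIO2 incubated 3 h with chemical; liberated iodide quantified by Sandell-Kolthoff absorbance. Triplicate plates; loss of signal fitted vs DMSO.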

[11] = CCTE_Shafer_MEA_dev_spike_duration_mean: CCTE's Neural Network Formation Assay for Mean Spike Duration, Shafer Lab (AID 2284051);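 also: mean network spike duration pooled as area under curve over DIV 5 to 12 recordings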;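 as to AC50: potency for a decrease in mean network spike duration versus DMSO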
Outline: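 Primary rat cortical neurons on 16-electrode MEA wells (PEI-coated, laminin in plating drop), exposed from plating through DIV 12 with compound renewed at DIV 5 and 9. Mean network-spike duration recorded DIV 5, 7, 9, 12; trapezoidal AUC across days, DMSO baseline.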

[12] = CCTE_Shafer_MEA_dev_network_spike_duration_std: CCTE's Neural Network Formation Assay for Standard Deviation of Network Spike Duration, Shafer Lab (AID 2284052);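 also: area under curve of spike duration SD across recording days 5 to 12; hits are decreases in network spike duration SD versus DMSO vehicle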
Outline: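 Primary rat cortical neurons on PEI-coated 16-electrode MEA wells, exposed from plating day 0 through day 12 with compound renewed at DIV 5 and 9. Network spike duration SD recorded on days 5, 7, 9, 12, collapsed as trapezoidal AUC; loss-of-signal fit versus DMSO.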

[13] = CCTE_Shafer_MEA_dev_per_network_spike_spike_percent: CCTE's Neural Network Formation Assay for Percent of Spikes in a Network Spike, Shafer Lab (AID 2284054)
Outline: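 Rat primary cortical cultures, 1.5 x 10^5 cells/well on MEA. Continuous compound exposure d0–12, medium/compound renewed DIV 5, 9. Network-spike spike % (0.05 s peak window), AUC over 4 recordings, DMSO baseline.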

DIO3 (gene 1735) = assay: CCTE_GLTED_hDIO3: CCTE's human Deiodinase 3 (DIO3) Inhibition Assay, Great Lakes Toxicology and Ecology Division (GLTED) Lab (AID 2284055; active = hit-call score of the fitted dose curve at least 0.9, where 1 is the maximum;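 also: potency is for inhibition seen as loss of released iodide signal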)
Outline: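 Human DIO3 from an adenovirus expression system is incubated 3 h with test chemical. Released iodide is quantified by Sandell-Kolthoff absorbance, in triplicate plates. Loss of signal is fitted relative to DMSO.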

[14] = CCTE_Shafer_MEA_dev_LDH: CCTE's Lactate Dehydrogenase Assay for Cytotoxicity in the Neural Network Formation Assay, Shafer Lab (AID 2284068; active = hit-call score of the fitted dose curve at least 0.9, where 1 is the maximum;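 also: exposure for twelve days from plating with re-dosing on DIV 5 and 9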)
Outline: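 Primary rat cortical neurons were plated on PEI/laminin MEA plates and exposed from day 0 for twelve days, with compound renewed at DIV 5 and 9. Cytotoxicity was determined by spectrophotometric LDH assay relative to DMSO.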

[15] = CCTE_Shafer_MEA_dev_AB: CCTE's Alamar Blue Assay for Cytotoxicity in the Neural Network Formation Assay, Shafer Lab (AID 2284083; active = hit-call score of the fitted dose curve at least 0.9, where 1 is the maximum;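 also: twelve days of exposure from plating with re-dosing on DIV 5 and 9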)
Outline: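 Primary rat cortical neurons on PEI-coated 48-well MEA plates, 1.5 x 10^5 cells/well in laminin drop; compound exposure from day 0 of plating for twelve days, renewed at medium changes on DIV 5 and 9. Viability read as resazurin reduction by fluorescence, relative to DMSO.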

[16] = target: Estrogen receptor (Homo sapiens) (UniProt P03372); assay: CCTE_Deisenroth_AIME_384WELL_LUC_Inactive: CCTE's 384-well Estrogen Receptor Transactivation Assay without AIME metabolic competence (ERTA luciferase; metabolism negative), Deisenroth Lab (AID 2284038; active = hit-call score of the fitted dose curve at least 0.9, where 1 is the maximum;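 also: VM7Luc4E2 breast cells given medium preincubated 2 h with S9-free microspheres; hits raise estrogen receptor luciferase signal so potencies reflect agonists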)
Outline: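 Metabolism-negative mode: chemicals (10-point, 0.002–200 uM) held 2 h with alginate-water microspheres, then conditioned medium applied to VM7Luc4E2 cells for 24 h. Luciferase induction referenced to 17beta-estradiol.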

[17] = UKN5_HCS_SBAD2_cell_viability: Viability Assessment in the University of Konstanz (UKN) Leist Lab Neurite Outgrowth Assay in human iPSC-derived immature Dorsal Root Ganglia Neurons (UKN5) (AID 2284056)
Outline: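 iPSC-derived immature peripheral neurons (SBAD2) seeded on Matrigel with CHIR99021, SU5402 and DAPT, dosed 1 h later for 24 h. Viability from Hoechst H-33342 and calcein-AM live staining, high-content imaging; bidirectional fit versus DMSO.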

[18] = UKN5_HCS_SBAD2_neurite_outgrowth: University of Konstanz (UKN) Leist Lab Neurite Outgrowth Assay in human iPSC-derived immature Dorsal Root Ganglia Neurons (UKN5) (AID 2284070); settings: actives raise or lower the signal
Outline: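 SBAD2 iPSC-derived immature peripheral neurons on Matrigel, 100.000 cells/cm2, medium with CHIR99021 (1.5 uM), SU5402 (5 uM), DAPT (5 uM); compound added 1 h post-seeding for 24 h. Calcein-AM neurite area by high-content imaging; Hoechst H-33342 viability; bidirectional fit vs DMSO.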

Measured: AC50

Estrogen receptor (Homo sapiens), sequence (P03372 whole entry, looked up): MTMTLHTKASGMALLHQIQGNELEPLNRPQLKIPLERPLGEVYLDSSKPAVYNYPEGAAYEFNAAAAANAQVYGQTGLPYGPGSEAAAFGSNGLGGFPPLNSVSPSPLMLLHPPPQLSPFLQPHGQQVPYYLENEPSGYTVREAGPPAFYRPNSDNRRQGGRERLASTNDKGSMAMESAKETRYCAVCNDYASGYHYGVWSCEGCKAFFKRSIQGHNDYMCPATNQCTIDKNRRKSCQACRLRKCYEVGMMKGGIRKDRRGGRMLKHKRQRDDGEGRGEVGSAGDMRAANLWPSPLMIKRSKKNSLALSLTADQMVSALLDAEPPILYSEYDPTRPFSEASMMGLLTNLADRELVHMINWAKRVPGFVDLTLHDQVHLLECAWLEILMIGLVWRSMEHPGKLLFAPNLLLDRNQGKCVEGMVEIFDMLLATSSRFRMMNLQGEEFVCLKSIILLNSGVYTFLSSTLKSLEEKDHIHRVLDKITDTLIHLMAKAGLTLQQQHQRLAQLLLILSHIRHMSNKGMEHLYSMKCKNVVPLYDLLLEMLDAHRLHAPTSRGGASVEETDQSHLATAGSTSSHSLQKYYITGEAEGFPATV

C#CC(C)(C)NC(=O)c1cc(Cl)cc(Cl)c1
inactive: [1]

O=[N+]([O-])c1cc(C(F)(F)F)c(Cl)c([N+](=O)[O-])c1Nc1ncc(C(F)(F)F)cc1Cl
active: [1] 142000 nM | [2] 905 nM | [4] 390 nM | [5] 374 nM | [6] 783 nM | [7] 0.549 µM | [8] 1900 nM | [9] 0.425 µM | [10] 1.06 µM | DIO2 (gene 1734) 2040 nM | [11] 734 nM | [12] 0.291 µM | [13] 742 nM | DIO3 (gene 1735) 2040 nM | [14] 0.871 µM | [15] 1.01 µM
inactive: [3]

CCCCOC(=O)[C@@H](C)Oc1ccc(Oc2ccc(C#N)cc2F)cc1
inactive: [16] | [3]

CC1(C(=O)Nc2ccc(O)c(Cl)c2Cl)CCCCC1
inactive: [1]

CCOP(=O)(NC(C)C)Oc1ccc(SC)c(C)c1 (stereo unspecified)
active: [2] 33400 nM | [4] 40100 nM | [5] 32300 nM | [7] 17.3 µM | [9] 79.5 µM | [10] 51 µM | [11] 21000 nM | [12] 10.1 µM | [13] 11700 nM | [14] 51 µM
inactive: [1] | [2] | [4] | [5] | [6] | [7] | [8] | [9] | [10] | [11] | [12] | [13] | [14] | [15]

CCCSP(=O)(OCC)Oc1ccc(Br)cc1Cl (stereo unspecified)
active: [14] 1.79 µM
not listed: [3] | DIO2 (gene 1734) | DIO3 (gene 1735) | [16] | [17] | [18]
inactive: all other assays above

CCOP(=S)(OCC)OC(Cl)C(Cl)(Cl)Cl (stereo unspecified)
inactive: [6] | [7] | [8] | [9] | [12]
active: [2] 50 µM and 22.9 µM | [4] 77.2 µM and 23.6 µM | [5] 31.8 µM and 23.2 µM | [6] 23400 nM | [7] 23.4 µM | [8] 13100 nM | [9] 23.1 µM | [10] 50 µM and 20.2 µM | [11] 50 µM and 23.4 µM | [12] 13.9 µM | [13] 26.7 µM and 18.6 µM | [14] 31 µM and 21.4 µM | [15] 30.7 µM and 17.8 µM

CC[C@H](C)[C@H]1O[C@]2(C=C[C@@H]1C)C[C@@H]1C[C@@H](C/C=C(\C)[C@@H](O[C@H]3C[C@H](OC)[C@@H](O[C@H]4C[C@H](OC)[C@@H](NC)[C@H](C)O4)[C@H](C)O3)[C@@H](C)/C=C/C=C3\CO[C@@H]4[C@H](O)C(C)=C[C@@H](C(=O)O1)[C@]34O)O2
inactive: [8] | [13]
active: [2] 55 nM and 4.37 nM | [4] 21.3 nM and 3.47 nM | [5] 43.5 nM and 3.01 nM | [6] 44.7 nM and 5.36 nM | [7] 20.1 nM and 1.89 nM | [8] 160 nM | [9] 47.4 nM and 4.79 nM | [10] 106 nM and 9.12 nM | DIO2 (gene 1734) 31300 nM | [11] 13 nM and 2.69 nM | [12] 5.01 nM and 3.04 nM | [13] 517 nM | DIO3 (gene 1735) 33600 nM | [17] 1520 nM | [14] 145 nM and 0.883 nM | [18] 1120 nM | [15] 0.656 µM

CC(Oc1cccc(Cl)c1)C(=O)O (stereo unspecified)
not listed: [1] | [3] | DIO2 (gene 1734) | DIO3 (gene 1735) | [15] | [16] | [17] | [18]
inactive: all other assays above

CCOP(=O)(OCC)Oc1cc(C)nc(C(C)C)n1
not listed: [1] | [3] | DIO2 (gene 1734) | DIO3 (gene 1735) | [16] | [17] | [18]
inactive: all other assays above
